Screens deposited in PubChem BioAssay by National Center for Advancing Translational Sciences (NCATS).
Pf growth 96h = Primary qHTS for delayed death inhibitors of the malarial parasite plastid, 96 hour incubation | hit rate 6.9% among 320,000 | Potency, µM (doses to about 28.7 µM), for inactives: at the top dose activity change, negative = inhibition, usual class: inhibitors | P. falciparum luciferase reporter growth, 96 h | AID 504834, 2011; note: potency is the fitted concentration of half-maximal effect
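Luminescence readout: decreased luciferase signal marks inhibited growth of reporter-expressing P. falciparum in infected red cells (2% hematocrit, 0.05% parasitemia final), exposed to compound two generations (96 h, 37 C, 5% CO2).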
HCMV antiviral = qHTS Assay for inhibitors of the human cytomegalovirus (HCMV). HFF cells, HCMV-luciferase reporter, 72 h; active compounds read low. activity change, negative = inhibition, % at 57.5 µM. hit rate 4.5% among 410,000. AID 1259415, 2018; in the data active = activity change below about -60%; inconclusive = no clear call, values can overlap the other calls; inactive = above about -39%
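Steps: HFFs plated, 16 h 37C; compounds added; HCMV-luciferase added to MOI 1 PFU/cell; 72 h 37C; OneGlo reagent, 5 min room temperature; luminescence read, normalized to controls.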
HCV inh = qHTS Assay for Inhibitors of Hepatitis C Virus (HCV) | hit rate 3.4% among 340,000 | Potency, µM (doses to about 41.8 µM), without a hit: at the top dose activity change, negative = inhibition, hits mostly inhibitors | Huh7.5.1 HCVcc-Cre infection, luciferase reporter, 44 h; note: potency is the fitted concentration of half-maximal effect
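Compounds are dispensed onto cells plated 4 h earlier at 1,000 per well, with HCVcc-Cre virus (about 0.5 moi) added next. Following 44 h of culture, luminescent signal is measured for 15 sec after 15 min with substrate at room temperature.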
Lassa entry inh = qHTS for Inhibitors of binding or entry into cells for Lassa Virus; Lassa virus pseudotype entry inhibition, cell reporter; Potency, µM (top dose mostly 37.9 µM), for the others: at the top dose activity change, negative = inhibition, hits mostly inhibitors; hit rate 1.2% among 300,000; calls by dose curve; tested in HEK293 cells; note: potency is the fitted concentration of half-maximal effect; nearly all actives have a fitted effect of over 50% in size
MARV entry inh = qHTS for inhibitors of binding or entry into cells for Marburg Virus; Marburg virus pseudotyped entry inhibition, cell reporter; Potency, µM (doses to about 37.8 µM), inactives show top-dose activity change, negative = inhibition, hits mostly inhibitors; AID 540276, 2011; hit rate 1.8% among 300,000; calls by dose curve; tested in HEK293 cells; note: potency is the fitted concentration of half-maximal effect
Pf growth 48h = Primary qHTS for delayed death inhibitors of the malarial parasite plastid, 48 hour incubation; P. falciparum luciferase growth in erythrocytes, 48 h; Potency, µM (highest dose often 28.7 µM), without a hit: top-dose activity change, negative = inhibition, most hits filed as inhibitors; hit rate 5.9% among 310,000; AID 504832, 2011; note: potency is the fitted concentration of half-maximal effect
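Growth was read as firefly luciferase luminescence after a 48 h, 37 C, 5% CO2 exposure of compounds to reporter-bearing P. falciparum cultures (0.1% parasitemia, 2% hematocrit final) in Albumax-supplemented RPMI 1640.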
Starred values were filed as active, the others as inactive; ! = not confirmed by another sample; [ ] = dose if it differs, or a comment. An excerpt weighted towards active compounds, which were near 14% of everything screened. Unless noted, calls come from the whole dose curve; as a rule, active = well fitted inhibition curve with a large enough effect; inconclusive = small, poorly fitted or top-dose-only effect, or another doubt; inactive = no such curve, though single readings can be large or run the other way. % is set by controls: 0 for no effect and ±100 for the full control effect.

Results for C=CCn1c(=O)n(C2OC(CO)C(O)C2O)c2nc(N)[nH]c(=O)c21 (stereo not drawn) ?
Pf growth 96h: -8%; Pf growth 48h: 6%

Results for COc1ccc(C(=O)CN2C(=O)NC3(CCCc4ccccc43)C2=O)cc1OC (stereo not drawn) ?
Pf growth 96h: 1.3µM*; HCMV antiviral: 23; HCV inh: -3%; Lassa entry inh: 5%; MARV entry inh: 19%; Pf growth 48h: 8.3µM*

Results for CCn1c(SC)nnc1C1CCN(CC(=O)Nc2ccccc2N2CCOCC2)CC1 ?
Pf growth 96h: inconclusive; HCMV antiviral: -19; HCV inh: 10%; MARV entry inh: 3%[46.1 µM]; Pf growth 48h: -14%

How did COCCNC(=O)Nc1ccc2nc(-c3cccs3)c(-c3cccs3)nc2c1 do in these assays?
Pf growth 96h: inconclusive; HCMV antiviral: -18; HCV inh: inconclusive; Lassa entry inh: -23%; MARV entry inh: -12%

How did Cc1nn(C(C)C(=O)Nc2ccccc2Cl)c(=O)c2nn(-c3ccccc3)c(C)c12 (stereo not drawn) do in these assays?
Pf growth 96h: 12µM*; HCMV antiviral: -62*; HCV inh: -2%; Lassa entry inh: inconclusive; MARV entry inh: inconclusive; Pf growth 48h: -22%

How did CCOc1ccc(Br)cc1C(=O)N/N=C/c1c[nH]c2ccccc12 do in these assays?
Pf growth 96h: 8%; HCMV antiviral: 13; HCV inh: 13µM*; Pf growth 48h: inconclusive

Results for CCOc1ccc(/C=N/NC(=O)c2ccc(F)cc2)cc1CN1CC2CC(C1)c1cccc(=O)n1C2 (stereo not drawn) ?
Pf growth 96h: 18%; HCMV antiviral: 1; HCV inh: inconclusive; MARV entry inh: 2%; Pf growth 48h: 5.2µM*

How did CC(C(=O)Nc1cc(C(F)(F)F)ccc1N1CCOCC1)N1C(=O)C2CCCCC2C1=O (stereo not drawn) do in these assays?
Pf growth 96h: 23%; HCMV antiviral: -5; HCV inh: 6%; Pf growth 48h: -8%

How did CCOC(=O)c1c(NC(=O)COC(=O)Cc2c[nH]c3ccccc23)sc(C(=O)N(C)C)c1C do in these assays?
Pf growth 96h: inconclusive; HCMV antiviral: 32; HCV inh: 14µM*; Lassa entry inh: 19%; MARV entry inh: 4%[46.1 µM]; Pf growth 48h: inconclusive

How did COc1ccc(C(=O)OC(C)C(=O)NC2CCCc3ccccc32)cc1OC (stereo not drawn) do in these assays?
Pf growth 96h: -31%; HCMV antiviral: -6; HCV inh: -16%; Pf growth 48h: inconclusive

What do the screens show for `Cc1cc(C)c2oc(-c3cccc(NC(=O)COc4ccc([N+](=O)[O-])cc4)c3)nc2c1`?
HCMV antiviral: 29; Lassa entry inh: inconclusive; MARV entry inh: 6%[46.1 µM]

How did Cc1cc(C(=O)COC(=O)Cn2c(C(F)(F)F)nc3ccccc32)c(C)n1Cc1ccco1 do in these assays?
Pf growth 96h: inconclusive; HCMV antiviral: -13; HCV inh: -1%; Lassa entry inh: -8%; MARV entry inh: 15%

How did CCn1c(SCC(=O)c2ccccc2)nnc1-c1cnccn1 do in these assays?
Pf growth 96h: 7%; HCMV antiviral: 16; HCV inh: -18%; Lassa entry inh: 14%; MARV entry inh: inconclusive; Pf growth 48h: 61%

Results for COc1ccc(OCc2cccc(C(=O)Nc3cc(C)on3)c2)cc1 ?
Pf growth 96h: -72%; HCMV antiviral: 113; HCV inh: inconclusive; Lassa entry inh: inconclusive; MARV entry inh: 5.8µM*; Pf growth 48h: 44%

How did FC(F)(F)c1ccc(N2CCOCC2)c(Nc2nc3ccccc3n3cnnc23)c1 do in these assays?
Pf growth 96h: -17%; HCMV antiviral: 25; HCV inh: inconclusive; Lassa entry inh: inconclusive; MARV entry inh: 4.1µM*; Pf growth 48h: inconclusive

How did Cc1ccnc(NC(=O)c2ccc3c(c2)NC(=O)C(C)S3)c1 (stereo not drawn) do in these assays?
Pf growth 96h: 246%; HCMV antiviral: 5; HCV inh: -21%; Pf growth 48h: 136%

Results for CCN(CC)c1ccc(S(=O)(=O)N2CCOCC2)cc1NC(=O)CN1CCN(Cc2ccccc2)CC1 ?
Pf growth 96h: 10µM*; HCMV antiviral: inconclusive; HCV inh: inconclusive; Pf growth 48h: inconclusive

Results for O=C(OCc1cccnc1)C1=Cc2ccccc2OC1 ?
Pf growth 96h: 11%; HCMV antiviral: -103*; HCV inh: 3%; Lassa entry inh: 1%; MARV entry inh: -24%[46.1 µM]; Pf growth 48h: 7%

What do the screens show for `OC(CNCCc1ccc(C(F)(F)F)cc1)COc1cccc2ccccc12` (stereo not drawn)?
Pf growth 96h: 6.6µM*; HCMV antiviral: -12; HCV inh: inconclusive; Lassa entry inh: inconclusive; MARV entry inh: inconclusive; Pf growth 48h: 7.4µM*

Results for COC(=O)c1sccc1NC(=O)Nc1cccc(C)c1C ?
Pf growth 96h: 4.1µM*; HCMV antiviral: -34; HCV inh: 16%; Lassa entry inh: 19%[46.1 µM]; MARV entry inh: 15%[46.1 µM]; Pf growth 48h: 23%

What do the screens show for `CCC(=O)N1CCC(C)(C(=O)Nc2nccc3ccccc23)C1` (stereo not drawn)?
HCMV antiviral: 61

What do the screens show for `Nc1ncc(S(=O)(=O)N2CCN(c3ccccc3)CC2)cn1`?
HCMV antiviral: -21; Lassa entry inh: 1%[46.1 µM]

How did C/C(=N\NC(=O)CNc1cccc(C(F)(F)F)c1)c1cccs1 do in these assays?
Pf growth 96h: 33%; HCMV antiviral: -21; HCV inh: -5%; Lassa entry inh: -9%[46.1 µM]; MARV entry inh: -3%[46.1 µM]; Pf growth 48h: 3%

What do the screens show for `COc1ccc(CCNC(=O)CCCn2c(=O)c3ccccc3n(Cc3ccccc3C#N)c2=O)cc1OC`?
HCMV antiviral: -1; Lassa entry inh: 14%[46.1 µM]; MARV entry inh: -8%[46.1 µM]

Results for CC#C[C@]1(O)CC[C@H]2[C@@H]3CCC4=CC(=O)CCC4=C3[C@@H](c3ccc(N(C)C)cc3)C[C@@]21C ?
Pf growth 96h: 6.7µM*; HCMV antiviral: 114; HCV inh: 35µM*!; Lassa entry inh: 8.2µM*!; MARV entry inh: 10µM*!; Pf growth 48h: 13µM*

What do the screens show for `O=C(c1ccco1)N1CCC(c2nc3c(nnn3Cc3c(Cl)cccc3Cl)c(=O)[nH]2)CC1`?
Pf growth 96h: 1%; HCMV antiviral: -14; HCV inh: -3%; Lassa entry inh: -15%[46.1 µM]; MARV entry inh: -9%[46.1 µM]; Pf growth 48h: inconclusive

Results for O=C(NC1CCCCCC1)c1cc(S(=O)(=O)N2CCOCC2)ccc1N1CCCCC1 ?
Pf growth 96h: 6.6µM*; HCMV antiviral: 1; HCV inh: -22%; Lassa entry inh: -18%; MARV entry inh: 4%; Pf growth 48h: inconclusive

How did Cc1ccc(NC(=O)COCc2cc(-c3cccs3)on2)cc1Cl do in these assays?
HCMV antiviral: -6; Lassa entry inh: -2%[46.1 µM]

What do the screens show for `Cc1cc(C)n(CC(O)Cn2c3ccc(Cl)cc3c3cc(Cl)ccc32)c(=O)n1` (stereo not drawn)?
HCMV antiviral: inconclusive; HCV inh: inconclusive; Lassa entry inh: -15%; MARV entry inh: -28%; Pf growth 48h: inconclusive

Results for Cc1c(C#N)c(SCC(N)=O)nc2c1CCCC2 ?
Pf growth 96h: 9.3µM*; HCMV antiviral: -18; HCV inh: -27%; Lassa entry inh: 3%; MARV entry inh: -24%; Pf growth 48h: 8%
